Screening data: PubChem, National Center for Advancing Translational Sciences (NCATS)
A selection: hits, their analogues and other compounds. The true share with any hit is near 1.8%.
Pin1 inh = inhibitors of human Pin1 | 390,000 tested, 0.009% active | Potency, µM (titrated, usually from 115 µM), for the others: at the top dose activity, negative = inhibition, most hits filed as inhibitors | Pin1 FP peptide displacement, HiFluor488, 10 min | Q13526; active = well fitted inhibition curve with a large enough effect in the polarisation, with a control signal flat, not every such curve was filed as active; inconclusive = small, poorly fitted or top-dose-only effect, or effect the other way, or a change in a side signal; inactive = no such curve, though single readings can be large or run the other way; the % refers to the polarisation; also: % is scaled to controls: 0 for no effect and ±100 for the full control effect
Target sequence (Q13526 whole entry, looked up): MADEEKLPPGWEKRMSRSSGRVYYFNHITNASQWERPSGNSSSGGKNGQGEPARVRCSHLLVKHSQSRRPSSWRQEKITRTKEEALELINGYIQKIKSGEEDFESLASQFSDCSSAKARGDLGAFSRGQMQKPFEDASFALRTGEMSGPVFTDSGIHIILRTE
GLP1R inv ag = acts as inverse agonist at human GLP-1 receptor. 410,000 tested, 1.6% active. HEK293 GLP-1R CRE-luciferase, luminescence, 24 h; GLP-1R form is constitutively active. Potency, µM (series often up to 38.3 µM), for inactives: top-dose activity change, negative = inhibition, usual class: inhibitors; also: % is scaled to controls: 0 for no effect and ±100 for the full control effect; nearly all actives have a fitted effect of over 55% in size
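Readout was luciferase luminescence, measured 12 min after detection reagent at room temperature. Beforehand, GLP-1R reporter HEK293 cells had sat 12 h, then received compounds for 24 hr at 37 deg C.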
Tb PFK inh = blocks T. brucei phosphofructokinase; O15648; T. brucei PFK, ADP-Glo luminescence; Potency, µM (doses to about 57.5 µM), for inactives: at the highest dose activity, negative = inhibition, usual class: inhibitors; 330,000 tested, 0.17% active; AID 485367;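 also: 0% = uninhibited 1x PFK enzyme wells and -100% = no-enzyme wells; nearly all actives have a fitted effect of over 60% in size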
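In TEA buffer at pH 8.0 with 5 mM MgCl2, enzyme (1.25 nM) converted F6P (0.5 mM) and ATP (0.1 mM) for 45 min at room temperature. ADP product was read by luciferase luminescence.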
GLP1R ag = agonists of human GLP-1 receptor; P43220; HEK293 GLP-1R CRE-luciferase, luminescence, 4-6 h; cells express a hypersensitive GLP-1R form; Potency, µM (series often up to 45.6 µM), for the others: top-dose activation, actives largely listed as activators; 380,000 tested, 0.007% active; also: % of control where 0% means no effect
GLP1R cytotox = cytotoxicity counter-screen for GLP-1 receptor inverse agonists; AID 624418; 410,000 tested, 0.13% active; Potency, µM (highest dose often 38.3 µM), for inactives: top-dose activity change, negative = inhibition, most hits filed as inhibitors; HEK293 cAMP-luciferase reporter cells, luminescence, 24 h;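 also: loss of luciferase light is scored as toxicity; % is scaled to controls: 0 for no effect and ±100 for the full control effect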
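MLSMR compounds, 24 hr on cells at 37 deg C/5% CO2; luminescence after luciferase reagent (12 min RT). Inhibition counted as the undesired cytotoxic outcome.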
PGK inhibitor = T. brucei PGK inhibition; P07378; PGK/GAPDH coupled, Kinase-Glo luminescence, 60 min; Potency, µM (doses to about 57.5 µM), for the others: at the top dose activity change, negative = inhibition, usual class: inhibitors; 380,000 tested, 0.043% active; also: % is scaled to controls: 0 for no effect and ±100 for the full control effect; nearly all actives have a fitted effect of over 60% in size
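Luminescent ATP detection (Kinase-Glo Plus) follows a 60-minute room-temperature incubation, with wells lacking PGK as controls. Buffer: 100 mM TEA (pH 7.6), 5 mM MgCl2, 0.01% Tween-20. Coupling enzyme GAPDH (100 nM final) supplies unstable 1,3-BPG in-well.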
* hit, by the source's call; i = inactive; ? = inconclusive; nt = not tested or not shown; [ ] = dose if it differs, or a comment. Unless noted, calls follow the shape of the dose curve; as a rule, active = well fitted curve in the direction sought with a large enough effect; inconclusive = small, poorly fitted or top-dose-only effect, or another doubt; inactive = no such curve, though single readings can be large; an effect the other way counts as inactive or inconclusive. Potency is read from the fitted curve at half-maximal effect.

SMILES | Pin1 inh | GLP1R inv ag | Tb PFK inh | GLP1R ag | GLP1R cytotox | PGK inhibitor
Cc1cc(C)nc(-n2nc(C)c(Sc3ccc(F)cc3)c2N)n1 | -2% | ? | -7% | 11% | ? | nt
CCCCCN1C(=O)c2cc(OC)ccc2[C@@]2(C(=O)OCC)Cc3cc(OC)ccc3[C@@H]12 | nt | 7.1µM* | nt | -13% | ? | nt
O=C(O)c1sccc1Oc1ccc(F)cc1[N+](=O)[O-] | -10% | ? | -1% | -8% | -24% | 0%
COC(=O)C1=C(c2cccc(OCc3ccccc3)c2)C[C@@H]2CC[C@H]1N2C(=O)NCc1cccc(C(F)(F)F)c1 | -1% | 11µM* | -1% | -5% | -4% | 0%
O=C1NC(=S)N(c2ccc(F)cc2)C(=O)/C1=C/c1ccco1 | nt | nt | 6.7µM* | nt | nt | nt
NC(=O)c1c(NC(=O)c2ccc(S(=O)(=O)N(CCCl)CCCl)cc2)sc2c1CCCCC2 | 5% | 9% | -4% | -6% | -7% | -10%
COc1ccc(OC)c(CC(C)N)c1 (stereo not drawn) | nt | nt | nt | -2%[110 µM] | nt | nt
COc1cc(C2c3cc4c(cc3CC3COC(=O)C32)OCO4)cc(OC)c1OC (stereo not drawn) | 5% | 0.28µM* | 2% | 20% | ? | -6%
O=c1c2cc(NC(=S)NCCCN3CCC(Cc4ccccc4)CC3)ccc2nc2n1CCCCC2 | 2% | 2.2µM* | -15% | 10% | ? | -9%
CCOC(=O)C1(c2ccccc2)CCN(CC(=O)Nc2ccc(C)cc2)CC1 | -3% | 8.9µM* | -4% | 15% | -10% | -2%
CCC1C(c2ccccc2)N(C)C(c2ccccc2)CC1(O)c1ccccc1 (stereo not drawn) | 2% | 2.5µM* | 3% | 0% | ? | 1%
O=C1CC(NC(=O)C(F)(F)F)=NN1c1ccccc1 | -1% | 2.5µM* | 9% | -9% | ? | 9%
CCCCCNC(=O)C(c1ccncc1)n1c(=O)c(-c2cc3ccccc3[nH]2)nc2ccccc21 (stereo not drawn) | nt | -4% | nt | nt | 236% | nt
CC(CNC(=O)c1ccc(CSc2nc3ccncc3n2Cc2ccc(F)cc2)cc1)c1ccccc1 (stereo not drawn) | 28% | ? | nt | nt | 0% | -5%
CN(c1ccc(C(=O)NCCSCc2c(F)cccc2Cl)cc1)S(C)(=O)=O | 4% | ? | 4% | 0% | ? | -7%
Cc1cccc(OP(N)(=O)Oc2cccc(C)c2C)c1C | -2% | 11µM* | 0% | 6% | -4% | 0%
CCCN1CCCC2Cc3nc(N)ncc3CC21 (stereo not drawn) | nt | nt | nt | 2% | nt | nt
C/C=C(\CC)C(=O)NC(N)=O | nt | nt | nt | 5% | nt | nt
CCN(CC)S(=O)(=O)c1ccc(C)c(NCC(=O)Nc2ccc(C#N)c(Cl)c2)c1 | 12% | 5.6µM* | -1% | 2% | -26% | -8%
CCCNC(=O)C1(C)CCN(Cc2ccc3ccccc3c2Br)C1 (stereo not drawn) | nt | ? | nt | 6% | 0% | nt
COc1cc2nc(Nc3cccc(F)c3)nc(N)c2cc1OC | 0% | 10µM* | 16% | 6% | ? | 2%
CN(C(=O)Oc1ccc(C(=O)c2ccc(Cl)cc2)cc1)c1ccccc1 | -5% | 10µM* | 3% | 1% | -4% | i
CC12CCC(O)CC1CCC1C2CCC2(C)C(C3=CC(=O)OC3)CCC12O (stereo not drawn) | 1% | 1.1µM* | nt | -30% | ? | -7%
C[C@]12C/C(=C/O)C(=O)C[C@@H]1CC[C@@H]1[C@@H]2CC[C@@]2(C)[C@H]1CC[C@]2(C)O | nt | nt | nt | 8% | nt | nt
